SF1 inhibitor: inhibitors of human nuclear receptor SF-1; hit rate 0.55% among 65,000; inhibition, % at 10 µM; Q13285; CHO-K1 Gal4-SF-1 LBD luciferase reporter;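 active = inhibition above the mean inhibition of all tested compounds plus 3 SD, cut at about 48% in these data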
Target sequence (Q13285 whole entry, looked up, the tested form may be a part): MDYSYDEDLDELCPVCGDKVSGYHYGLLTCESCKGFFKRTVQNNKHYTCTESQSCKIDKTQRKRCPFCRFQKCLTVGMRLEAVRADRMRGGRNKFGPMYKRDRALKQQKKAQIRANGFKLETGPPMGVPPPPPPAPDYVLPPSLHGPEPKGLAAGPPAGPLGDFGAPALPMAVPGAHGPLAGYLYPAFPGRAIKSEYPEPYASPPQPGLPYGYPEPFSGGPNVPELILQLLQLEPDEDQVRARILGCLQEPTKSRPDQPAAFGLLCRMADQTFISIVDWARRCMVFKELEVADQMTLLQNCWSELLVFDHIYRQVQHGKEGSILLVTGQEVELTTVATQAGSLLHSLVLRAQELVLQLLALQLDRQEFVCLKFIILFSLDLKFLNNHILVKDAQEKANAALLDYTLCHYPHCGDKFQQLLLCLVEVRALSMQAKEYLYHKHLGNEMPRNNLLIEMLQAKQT
Hits are given with their value; . = inactive. The sample as a whole holds a higher share of hits than the screen did.

SMILES	SF1 inhibitor
CC1(C)CNC(=O)c2sc(N3CCOCC3)nc2C1	.
COc1ccc(/C=N\n2nnc3ccccc32)cc1	70
CCc1ccc2oc(-c3cc(N)cc(C)c3O)nc2c1	.
CCOC(=O)c1ncn2c1C(=O)OC2(C)C	.
CCc1cc2c(=O)c(-c3nc4ccccc4[nH]3)coc2c(CN2CCCC(C)C2)c1O (stereo unspecified)	.
O=S(=O)(Nc1ccc2c(c1)nc1n2CCOC1)c1ccc(Cl)cc1	.
COc1ccccc1NC(=O)C1C2C=CC3(CN(Cc4cccnc4)C(=O)C13)O2 (stereo unspecified)	.
COc1ccc2c(c1)CCc1c(C(=O)NCCN3CCOCC3)noc1-2	.
CCC1C(=O)n2nc(-c3ccccc3)cc2N=C1C (stereo unspecified)	.
CN(C)c1ccc(NC(=S)c2ccccn2)cc1	86
CCN(CCCNC(=O)Cn1cc2c(n1)CCCC2)c1cccc(C)c1	.
COc1ccc(-c2cc3nc4n(c(=O)c3s2)CCOC4)cc1	56
Cc1oc2cc(O)cc(O)c2c(=O)c1-c1ccc2c(c1)OCCCO2	.
CCCc1[nH]nc2c1C1(C(=O)N(CC)c3ccccc31)C(C#N)=C(N)O2 (stereo unspecified)	.
CCc1ccc2oc(-c3cc(N)ccc3O)nc2c1	56
O=C(Nc1ccc2c(c1)OCO2)c1c(F)cccc1F	.
CCOc1cc(CNC(=O)CN2C(=O)c3ccccc3S2(=O)=O)ccc1OC	.
COc1cccc(C(=O)Cn2c(N3CCOCC3)nc3c2c(=O)n(C)c(=O)n3C)c1	.
Cc1ccc(SCCNC(=O)C(CO)(CO)CO)cc1	.
CC(C)CCn1c(CN2CCN(c3cccc(Cl)c3)CC2)nc2c1c(=O)n(C)c(=O)n2C	.
CCN1C(=Nc2ccc(Cl)cc2)SC/C1=C\C(=O)OC	.
Cc1cccc(-n2cnc3cc(C(=O)N4CCCCC4)ccc32)c1	.
CCCCS(=O)(=O)/C=C\C=C/S(=O)(=O)CCCC	96
Fc1ccc2nc3[nH]c4ccccc4c3nc2c1	.
CCS(=O)(=O)N1CCCC(C(=O)NC2CCC(C)CC2)C1 (stereo unspecified)	.
SMILES	SF1 inhibitor
O=C(COc1ccc(F)cc1Br)N1CCc2ccccc21	.
Cc1cc(-c2ccco2)n(CC(=O)NCc2ccco2)n1	.
CC(=O)Nc1ccc(-n2c(C)c(C(C)=O)c(C(C)=O)c2C)cc1	.
CSc1nncc(-c2ccc(F)cc2)n1	.
COc1ccc(-c2nc(CS(=O)CC(=O)N3CCCC3)c(C)o2)cc1 (stereo unspecified)	.
CCN(c1ccccc1)c1ncnc2c1cnn2-c1ccccc1	.
Cc1cc(/C=N/n2cnnc2)c(C)n1-c1ccc(OCc2ccc(F)cc2)cc1	86
COc1ccc(-c2nc(C)c(C(C)=O)n2O)cc1OC	.
Cc1cccc(CN2CCN(CC(=O)NCc3ccc(F)cc3)C2=O)c1	.
COc1cc(C2C(C#N)=C(N)Oc3cc(N)ccc32)cc(OC)c1OC (stereo unspecified)	63
COc1ccc(-c2nnc(SCCC(=O)O)n2C)cc1OC	.
O=C(Nc1ccc2c(c1)OCO2)c1ccc(COc2ccc3c(c2)CCC3)o1	.
CN1CCN(c2ccc(NC(=O)c3ccc4c(c3)OCO4)cc2)CC1	.
Cc1ccc(-c2nc(CS(=O)CC(=O)NCc3ccccn3)c(C)o2)cc1 (stereo unspecified)	.
CCN(C)c1ccc(/C=N\n2nnnc2N)cc1	.
O=C(C1CCCCC1)N1CCN(c2ncccn2)CC1	.
COCCCNC(=O)CS(=O)Cc1nc(-c2ccccc2C)oc1C (stereo unspecified)	.
Cc1ccc(N(C=NC#N)CC(=O)N2CCN(c3ccccc3)CC2)cc1	.
COc1ccc(C(CCc2ccc(C)o2)NC(=O)Nc2ccc(OC)cc2OC)cc1 (stereo unspecified)	.
COc1ccc(/C=C/C2=NC(=C\N(C)C)/C(=O)O2)cc1	.
O=C(CSc1nnc(COc2cccc3cccnc23)o1)N1CCc2ccccc21	53
O=C(Cn1cnc2ccccc21)NCCCN1CCOCC1	.
CC(=O)Nc1ccccc1OCC(=O)c1cc(C)n(Cc2cccs2)c1C	70
